# Reference: ChEMBL document CHEMBL4513216, “Probing the Open Global Health Chemical Diversity Library for Multistage-Active Starting Points for Next-Generation Antimalarials” (ACS Infect Dis, 2020)
# Hit rate of the full screen: of about 69,000 compounds, about 8,600 (12%) showed an effect of 50% or more. Only a selection was taken, and strong results are over-represented in it overall.
# Tested on: Plasmodium berghei
# Assay: Screen against P. berghei liver stage (PbLuc), transformed with Luciferase, at 10uM
# Type: functional, HepG2
# Settings: tested at 10 uM
row,SMILES,INHIBITION [%]
1,COc1cccn(CC(=O)N2CCCC3(CCCCC3)C2)c1=O,-17.7
2,CC(C)(C)c1cnc(CN2CCC[C@H]2CO)o1,34.1
3,CN(C(=O)c1cccnc1)C1CCCN(CCc2ccccc2)C1 (stereo unspecified),42.2
4,CSCC(=O)N1CCCN(c2ccncc2C)CC1,49.2
5,Oc1cccc(CNCC2CCCO2)c1 (stereo unspecified),35.5
6,CC(=O)NC1CCN(c2ccnc(C3CCNCC3)c2)CC1,2.55
7,CCN(CC)C(=O)N1CCN(C(=O)C2CCCc3[nH]ncc32)CC1 (stereo unspecified),67.5
8,CCCc1cc(C(=O)N(C)Cc2ccc(OC)c3ncccc23)n(C)n1,67.9
9,COc1ccc(F)cc1C(=O)N1CCn2c(nnc2C(F)(F)F)C1,6.33
10,CCc1ncnc2c1CCN(C(=O)c1cccn1C)CC2,64.9
11,CCN1CCN(C(=O)Cn2ncc3c2c(C)nn3C(C)C)CC1,15.9
12,Cc1nc(NC(C)C)nc2c1CN(Cc1nccn1C)CC2,-4.02
13,CCN1CCC2(CC1)CN(C(=O)c1cccnc1)c1ccc(Cl)cc12,60.2
14,COc1cc(-c2cc(C3CCOC3)c(C#N)c(N)n2)ccc1O (stereo unspecified),53
15,NC(=O)CCSCc1cc(Br)cc2cccnc12,-57.1
16,O=C(CCc1ccc(Cl)s1)N1CCCC(N2CCNC2=O)C1 (stereo unspecified),30
17,O=C(NCC1CCCN1Cc1ccccc1)NCC1(O)CCC1 (stereo unspecified),53.8
18,Cn1cccc1C(=O)N1CCCC2(CCCN2Cc2cccnc2)C1 (stereo unspecified),56.9
19,CNC(=O)[C@@H]1CN(C(=O)C2CCC2)C[C@H]1c1ccnc(N2CCCC2)n1,-33.3
20,COc1ccc(-c2nccc(C3CCCN3C)n2)cc1 (stereo unspecified),16.5
21,O=C1CCC2(CCCN(CCn3cc(Cl)cn3)C2)CN1C1CCCC1 (stereo unspecified),31.5
22,CC(C)N1CCC(c2nccnc2Nc2ncccn2)CC1,42.4
23,CCc1nc(NS(=O)(=O)c2cc(C)cc(F)c2)no1,40.9

row,SMILES,INHIBITION [%]
1,CS(=O)(=O)N1CCN(C(=O)CCn2cccn2)CC1,17.32
2,N#Cc1ccc(C(=O)N2CC[C@H]3[C@@H]2CCC(=O)N3c2cccnc2)cc1,23.9
3,O=C(C1CC1)N1C[C@H]2CCCN(S(=O)(=O)c3ccc4c(c3)CCC4)[C@H]2C1,58.8
4,Cc1cc(C)c2c(N3CCC(C(=O)N4CCOCC4)CC3)ncnc2n1,30.9
5,CN(C)c1nc2c(c(N(C)Cc3n[nH]c4c3CCCC4)n1)CCNCC2,70.2
6,CCNC(=O)N1CCC(Nc2nccc(NCC)n2)CC1,20.4
7,CC(C)c1nn(C)c(N(C)C)c1CNCC(O)COc1ccccc1 (stereo unspecified),-37.2
8,COCCN(Cc1ccoc1)C(=O)c1ccccc1Cl,-33.2
9,Cc1nc(CC(=O)N2CCn3c(nnc3C(C)C)C2)cs1,18.15
10,Cn1c(CN2CCOC(Cn3cncn3)C2)nc2ccccc21 (stereo unspecified),-4.93
11,O=C(O)c1cc2c(nc1-c1cncnc1)CCN(C1CCOC1)CC2 (stereo unspecified),37.8
12,O=C(Nc1ccccc1F)C1=NN(c2ccccc2)C(=O)CN1,-73.1
13,COC(=O)CCC(=O)N1CCC2(CN(Cc3ccccc3F)C2)C1,22.4
14,CCC1c2ccsc2CCN1Cc1cc2c(cc1OC)OCCO2 (stereo unspecified),69.4
15,CN1CCN(Cc2nnc(C3CCN(C4CCCCC4)CC3)n2C)CC1,-10.9
16,Cc1cnn(CC2CCCN2Cc2coc(-c3ccccc3)n2)c1 (stereo unspecified),-14.2
17,CC(C)(C)C(=O)N1C[C@H](c2ccsc2)[C@H]2CN(Cc3cccs3)CC[C@H]21,54.6
18,Cn1cccc1C(=O)N1CC[C@@H]2[C@@H]1CC(=O)N2CCN1CCOCC1,1.9
19,Cc1cc(C(=O)Nc2cnn(CC(F)(F)F)c2)nc(N(C)C)n1,0.91
20,CC(Nc1cccc2c1OCCO2)C(=O)Nc1cccc(C#N)c1 (stereo unspecified),8.12
21,CNC(=O)COc1ccc(CNc2c(Cl)cccc2C#N)cc1,60.1
22,CC(NC(=O)NCc1cccnc1N(C)C)c1cccs1 (stereo unspecified),37.9
23,CCO[C@@H]1CO[C@@]2(CCCN(S(=O)(=O)c3cccnc3)C2)C1,30.7

row,SMILES,INHIBITION [%]
1,Cc1ccc(Cl)c(CN2CCC(c3nccn3C(C)C)CC2)c1F,-7.71
2,Cc1cc(CNC2CCc3nc(C(C)C)nn3C2)on1 (stereo unspecified),11.3
3,Cc1ccc(CN2Cc3nccn3CC(CN(C)C)C2)s1 (stereo unspecified),64.9
4,CSCC(=O)N(C)Cc1ccccc1,47.4
5,CCOCC1CN(C(=O)c2ccncc2)Cc2nn(C)cc21 (stereo unspecified),-46.9
6,COc1ccc(CN(Cc2cccnc2)CC2CCCO2)c(OC)c1 (stereo unspecified),22.2
7,COc1ccc(CNCC2CN(C3CC3)CCO2)cc1OC (stereo unspecified),-13.6
8,CCCn1nnnc1CN1Cc2ccccc2CC1c1nnc(C)o1 (stereo unspecified),-25.6
9,Cc1ccc(-c2ccnc(N(C)CC3CCCN3C)n2)c(C)n1 (stereo unspecified),10.6
10,CCS(=O)(=O)N1CCC2(CCN(CC(=O)N(C)C)C2=O)CC1,37.1
11,CC(=O)N1CC2(CCN(C(=O)N(C)C)CC2)c2cc(C)ccc21,37.8
12,CCc1cc(=O)[nH]c(-n2nc(C3CC3)cc2NC(=O)C2CC2)n1,91
13,COCCC(=O)N1CCC(c2ccc3c(NC(C)C)n[nH]c3n2)C1 (stereo unspecified),-36.4
14,Cc1cccc(CN2CC[C@@H]3[C@@H](CO[C@H]3CNc3ncccn3)C2)n1,18.4
15,O=C1CCC2(CCC(NC3CCOCC3)CC2)N1Cc1ccccc1 (stereo unspecified),-47.9
16,COCCN1CCC(Cc2cncc(-c3ccc(C(=O)O)cc3)n2)CC1,31.6
17,CN1CCN(C(=O)c2[nH]nnc2Nc2ccccc2F)CC1,5.18
18,c1cnc(N2CC[C@@H]3CN(Cc4ccncc4)CCO[C@@H]3C2)nc1,-33
19,COCCc1noc(CN2CCCC2c2c(C)nn(C)c2OC)n1 (stereo unspecified),17.4
20,NC(=O)C1CN(c2ccc3cc(Br)ccc3n2)CCO1 (stereo unspecified),37.1
21,N#CCCn1nc(C(F)(F)F)c2c1CCC2,57.5
22,c1cnc(N2CCCC3(CN(CC4CCOCC4)CCO3)C2)cn1 (stereo unspecified),-36
23,O=c1c2c[nH]c(N3CCOCC3)nc-2cn1Cc1cccc(F)c1,33.4

row,SMILES,INHIBITION [%]
1,Cc1cccc(CN2CCC3(CCCN(Cc4cnn(C)c4)C3)C2=O)n1 (stereo unspecified),0.618
2,O=C(NCc1ccc(-n2cncn2)nc1)c1cnccn1,48.3
3,CCCN1CCC(CNC(=O)N2CCCC2c2c(C)n[nH]c2C)CC1 (stereo unspecified),24.3
4,Cc1nocc1C(=O)N1CCCC2(CCN(c3cnn(C)c3)C2=O)C1 (stereo unspecified),38.5
5,COCCN1CCOCC12CCN(c1ccc(C#N)cc1)CC2,49.7
6,OCCC1CN(c2nc(-c3ccncc3)nc3c2CCNCC3)CCO1 (stereo unspecified),11.8
7,CCN1C[C@H]2CCN(C(=O)Cc3cccc(OC)c3)CC[C@H]2S1(=O)=O,52.4
8,Cc1nc(C2CCCN2C(=O)c2ccc(N(C)C)nn2)no1 (stereo unspecified),-16.98
9,COCC(=O)N1CCN(C(=O)NC(C)C)CC2(CC(=O)N(C)C2)C1 (stereo unspecified),45.2
10,Cc1nc(C)c(CN2CCC(N(C)Cc3noc(C4CC4)n3)C2)s1 (stereo unspecified),-19.9
11,CN(C1CCN(c2ccccn2)CC1)S(=O)(=O)N1CCOCC1,55.4
12,CC(C)CCN1C[C@H]2CCN(C(=O)NC3CCCC3)CC[C@H]2S1(=O)=O,37.1
13,COCCc1nnc(NC(=O)Cc2ccccc2Cl)o1,35.1
14,CCN(Cc1cccc2c1OCO2)C(=O)Nc1ccncc1,46.5
15,CN1C[C@@H](C(=O)NC2CCCC2)[C@@]2(COc3ccc(F)cc3C2=O)C1,23.85
16,Cc1ccc(-c2cn[nH]c2C2CCCN(c3nccc(N)n3)C2)cc1 (stereo unspecified),47.2
17,COCC(=O)NC1CC2(CCN(CCF)CC2)Oc2ccccc21 (stereo unspecified),-5.94
18,CN(C(=O)Cn1nc(-c2ccc(F)cc2)oc1=O)c1ccccc1,42.6
19,CC(C)c1cc(NC(=O)CNC2CCCN(c3cccnn3)C2)on1 (stereo unspecified),42.9
20,O=C(NCc1cnc2n1CCN(Cc1cccs1)C2)c1ccno1,12.2
21,CC(C)(C)NC(=O)CN1CCCNCC1,74.9
22,COCCN1C(=O)[C@]2(CC[C@@H]3CN(C(=O)NC(C)C)C[C@@H]32)N=C1C,57.1
23,COc1cccc(C(=O)NCCCN2CCc3ccccc3C2)c1OC,25.3

row,SMILES,INHIBITION [%]
1,COc1ccc(S(=O)(=O)N2CCOC(Cn3ccnc3)C2)cc1 (stereo unspecified),8.12
2,O=S(=O)(CC1CCCCO1)Nc1cnn(Cc2ccccc2)c1 (stereo unspecified),33.7
3,CN(Cc1cn2c(n1)CN(CC1CC1)CC2)Cc1ccco1,8.53
4,CC(=O)N1CCC(c2cccc(-c3cccc(C(=O)O)c3)n2)CC1,25.8
5,COc1ccc(-n2nnc(C(N)=O)n2)cc1,-8.07
6,CN(C)C(=O)CN1CCC2(CCN(C(=O)N3CCCC3)CC2)C1=O,54.3
7,Cc1cnn(C2CN(Cc3nc(-c4ccccn4)no3)C2)c1,51.1
8,CC(C)C(=O)Nc1ccc(Sc2nncn2C)c(Cl)c1,24.8
9,O=C(c1cnc(-c2ncccn2)s1)N1CCCC1Cn1cccn1 (stereo unspecified),-24.3
10,CC(Cn1cccn1)NC(=O)CCc1nc(C(C)(C)C)no1 (stereo unspecified),10.6
11,CS(=O)(=O)N1CCC(CNc2c(Cl)cccc2C#N)CC1,19.7
12,CC(C)Oc1ncccc1CNC(=O)N1CCC(C(N)=O)C1 (stereo unspecified),40.3
13,CS(=O)(=O)NCc1cncc2c1CCN(C(=O)c1cccnc1)C2,4.57
14,CCCc1nnc(N2CCC3(CC2)CC(=O)NC(=O)C3)o1,-10.2
15,CCn1ccnc1CNc1nccc(-c2cn(C)nc2C)n1,-67.9
16,CN(C)CC(=O)N1CCN(c2cc(N3CCCC3CO)ncn2)CC1 (stereo unspecified),-5.1
17,Cc1nc(CN2CCCC2Cn2ccnc2C(C)C)nc2ccccc12 (stereo unspecified),30.4
18,CN(C)CCn1c(=O)n(C)c(=O)c2ccccc21,-40.3
19,NC(=O)C1CCN(C(=O)NCc2cccnc2OCC(F)(F)F)C1 (stereo unspecified),56.4
